Measurements as given in ChEMBL document CHEMBL3988442, “University of Dundee, Small-Polar-MMV Screening Library” (2021).
The whole screen tested about 48,000 compounds, of which about 13,000 (27%) showed an effect of 50% or more. The list shows a part of the results.

test system: Wolbachia pipientis; assay: Anti-Wolbachia Cell-Based Screen; type: functional; set-up: scale not given: in the data most compounds retested in dose-response had high values; details: 5 µM

| SMILES | Percent Effect |
| --- | --- |
| O=C(c1cccnc1)N1CCc2c(nc(N3CCCC3)[nH]c2=O)C1 | 113.8% |
| CCn1ccc2cc(NC(=O)CC3CCCO3)ccc21 (stereo unspecified) | 3.531% |
| COc1ccc(C(C)N2CCC(OC)CC2)cc1Cl (stereo unspecified) | 17.11% |
| CC(C)(C)N1CC(C(=O)NCc2cn3cccnc3n2)CC1=O (stereo unspecified) | -9.989% |
| CCn1c(=O)n(CC)c2cc(S(N)(=O)=O)ccc21 | 88.83% |
| O=C(Nc1cn[nH]c1)N(CCO)C1CCc2ccccc21 (stereo unspecified) | 3.342% |
| CC[C@H](C)Nc1nccc(-c2cnc3sc(C)c(C)n3c2=O)n1 | -3.163% |
| CC(C)N1CCO[C@H]2CN(C(=O)c3ccoc3)C[C@H]21.O=C(O)C(F)(F)F | -10.4% |
| CCn1cnnc1CNC(=O)NCC(c1cccs1)N1CCCC1 (stereo unspecified) | -4.375% |
| O=C(CC1CC1)N[C@@H]1CN(Cc2ccoc2)C[C@@H]2CCCO[C@@H]21 | -6.81% |
| CCCN1CCCn2c(nc(CNC(=O)N3CCCC3)cc2=O)C1.O=C(O)C(F)(F)F | 1.555% |
| Cc1nc(CNc2nc3c(s2)c(C)nn3C)cs1 | -20.12% |
| CC1c2ncc(Cn3cccn3)n2CCN1Cc1ccc(F)cc1.O=C(O)C(F)(F)F (stereo unspecified) | 95.73% |
| Cc1nc(CN2CCOC(CN(C)c3cccnn3)C2)cs1 (stereo unspecified) | 1.717% |
| NC(=O)N1CCCC1COC(=O)c1ccc(F)cc1Br (stereo unspecified) | -14.4% |
| C[C@@H]1CN(C2(C(=O)N3CCNCC3)Cc3ccccc3C2)C[C@H](C)O1 | 0.2637% |
| Cc1cc(-c2nc(C3(NC(=O)OC(C)(C)C)CCC3)no2)on1 | 26.17% |
| CCc1cccc(CC)c1NC(=O)c1ccccc1N(C)S(C)(=O)=O | 109.8% |
| CC(C)NC(=O)N1CCc2onc(C(=O)Nc3cccnc3)c2C1.O=C(O)C(F)(F)F | -28.12% |
| CC(C)(C)CN[C@@H]1CO[C@H](CNC(=O)Nc2ccccc2)[C@H]1O | -16.93% |
| Cc1ccccc1-n1ccnc1S(=O)(=O)Cc1nsc(N(C)C)n1 | 22.74% |
| CN(CCN1CCCCCC1)C(=O)c1cc(CN2CCCC(O)C2)on1 (stereo unspecified) | -22.76% |

| SMILES | Percent Effect |
| --- | --- |
| O=C(NCC1CCOC1)c1csc(-c2cccc(Cl)c2)n1 (stereo unspecified) | 7.495% |
| O=C(NC[C@@H]1CCCO1)c1ccc(S(=O)(=O)N[C@@H]2CCNC2)cc1 | -1.141% |
| Cc1cc(C(=O)N2CCc3nnc(N)cc3C2)c(C)n1C1CC1 | 6.232% |
| Cc1noc(C)c1CN1Cc2ccnn2CC(C(=O)NCC2CC2)C1.O=C(O)C(F)(F)F.O=C(O)C(F)(F)F (stereo unspecified) | -16.43% |
| OCCOCCN1CCCC1c1cccc(Cl)c1 (stereo unspecified) | -3.053% |
| Cc1noc([C@@H]2CC[C@@H]3[C@@H](CCN3S(=O)(=O)C3CC3)O2)n1 | -8.52% |
| CCn1ncnc1CN1CCc2[nH]cnc2C1c1ccccn1 (stereo unspecified) | -9.23% |
| COc1cccc2[nH]cc(CCNC(=O)N3CCC[C@H]3CO)c12 | 0.855% |
| CCc1cnc(NCc2ccccc2Cn2cccn2)nc1 | 6.664% |
| Cc1cc(C(=O)NCCN2CCCc3ccccc32)[nH]n1 | -6.772% |
| N#Cc1cccn(CCOc2ccc(Cl)cc2)c1=O | 1.787% |
| O=C(CCc1ccc(Cl)cc1)N1CCC(O)(C(F)(F)F)C1 (stereo unspecified) | 8.106% |
| CCN1CCC2(CC1)CC(NC(=O)N(C)C)c1cc(C)ccc12.O=C(O)C(F)(F)F (stereo unspecified) | -13.82% |
| Cn1cccc1C(=O)N1CCC2(CC1)CC(N1CCOCC1)C2.O=C(O)C(F)(F)F | 103.3% |
| O=C(O)C(F)(F)F.O=C(c1ccc(F)cc1)N1C[C@H]2CCC[C@@]2(COCc2ccncc2)C1 | 3.034% |
| O=C(NCC1(O)CCSC1)c1ccoc1 (stereo unspecified) | 12.35% |
| CNC(=O)c1noc(CN2CC[C@](C)(O)[C@H](C)C2)n1 | 23.29% |
| Cc1nnc(NC(=O)N2CCCCC2CCO)s1 (stereo unspecified) | -9.567% |
| Cc1ccc(C(=O)N2CC[C@@H]3[C@H]2CCC(=O)N3CCN(C)C)cn1.O=C(O)C(F)(F)F.O=C(O)C(F)(F)F | 19.11% |
| O=C1CC[C@H]2[C@H](CCN2C(=O)C2CCCO2)N1Cc1ccncc1 (stereo partly specified) | 9.155% |
| COCCCNc1nc(CNC(=O)C2CCC2)cc(-c2ccco2)n1 | 103.2% |
| CNC(=O)c1cccc(C2CNCCN2C(=O)C2CCNCC2)c1 (stereo unspecified) | 105.9% |

| SMILES | Percent Effect |
| --- | --- |
| COC(=O)c1ccc(NC(=O)CN2CCCCC2C2OCCO2)cc1 (stereo unspecified) | -2.306% |
| COc1ccc(OCC(=O)NS(=O)(=O)c2cc(C)ccc2C)cc1 | 6.123% |
| CCOc1ccc(CNCCCn2ccnc2)cc1Br | 7.125% |
| c1ccc(NCc2cn3c(n2)CN(Cc2nccs2)CC3)nc1 | 0.03801% |
| CS(=O)(=O)N1CCOCC2(CCN(Cc3ccoc3)CC2)C1.O=C(O)C(F)(F)F | 115.7% |
| Cc1noc(C(C)N2CCN(CC(=O)N3CCCC3)CC2)n1 (stereo unspecified) | 104.8% |
| O=C(CC1CC1)N1CCN(Cc2cccnc2)c2ncccc2C1.O=C(O)C(F)(F)F.O=C(O)C(F)(F)F | 108.8% |
| CC(C)(C)CC(=O)N1CC[C@H]2NC(=O)N(Cc3ccccc3)C(=O)[C@H]21 | -1.242% |
| Cc1ccc(NC(=O)C2CCc3ccccc3N2)cc1 (stereo unspecified) | -1.128% |
| O=C(Nc1nc2c(s1)CN(S(=O)(=O)C1CC1)CC2)c1c(F)cccc1F | -9.469% |
| N#CC(NC(=O)CC1CCSCC1)c1cnn(-c2ccccc2)c1 (stereo unspecified) | -2.178% |
| CC(C)N(C)C(=O)Cn1ncc(N(C)CCc2ccccc2)cc1=O | -17.71% |
| CC(C)Oc1ncc(C(=O)N2CCC(N(C)C)CC2)cc1Cl | -24.51% |
| O=C(O)C(F)(F)F.O=c1ccc2c(n1CC1CC1)CCC(NCc1cccs1)C2 (stereo unspecified) | 108.8% |
| COc1ccc2cc(-c3n[nH]cc3CN3CCSCC3)ccc2c1 | -6.074% |
| Cc1noc(C)c1CC(=O)NCC(CC(C)C)N1CCOCC1 (stereo unspecified) | -1.173% |
| CC(C(=O)Nc1cnn(CC(N)=O)c1)c1ccc(Cl)s1 (stereo unspecified) | -7.657% |
| C=C(C)CN(CC)C(=O)c1cc(C)ccc1NS(C)(=O)=O | 12.91% |
| Cn1cnnc1SCc1cc2c(cc1Cl)OCO2 | 116.9% |
| Cc1cccc2c1cnn2CCC(=O)NCC(=O)N(C)C | 14.92% |
| c1ccc(COC[C@]23COC[C@H]2CN(c2ncccn2)C3)nc1 | 107.1% |
| CN(C)c1ccc(CC2CCN(c3cnccn3)C2)nn1 (stereo unspecified) | 129.7% |
